# Source: the supplement of paper PMC12282887
# ± gives the standard deviation of the averaged measurements.
# Tests used:
# Assay in all cases: promoter activity interaction Z-score (Lux/OD deviation from empty-vector control); higher = stronger promoter induction by the compound
# [1] = test system: E. coli BW25113 marRABp lux reporter; conditions: 196.3 µg/ml
# Outline: (§1)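 E. coli BW25113 (wild type or marA, soxS or rob deletion) carrying low-copy luxCDABE promoter reporters grew in 40 µl LB Lennox in 384-well plates at 37°C. Each compound was tested at four 1:2 dilutions in biological duplicates. OD600 and luminescence were read every 30 min for 12 h. Areas were taken over 0–8 h (wild type) or 1–9 h (mutants), and wells below 10% of median growth area were removed. The score is the Z-transformed residual of growth-normalised luminescence fitted against the empty-vector control.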
# [2] = test system: E. coli BW25113 micFp lux reporter
# Outline: as §1
# [3] = test system: E. coli BW25113 ompFp lux reporter
# Outline: as §1
# [4] = test system: E. coli BW25113 robp lux reporter
# Outline: as §1
# [5] = test system: E. coli BW25113 soxSp lux reporter
# Outline: as §1
# [6] = test system: E. coli BW25113 tolCp lux reporter
# Outline: as §1
# [7] = 24.5 µg/ml, genetic background: wild type
# [8] = 24.5 µg/ml, genetic background: ΔmarA
# [9] = 24.5 µg/ml, genetic background: Δrob
# [10] = 24.5 µg/ml, genetic background: ΔsoxS
# [11] = 49.1 µg/ml, genetic background: wild type
# [12] = 49.1 µg/ml, genetic background: ΔmarA
# [13] = 49.1 µg/ml, genetic background: Δrob
# [14] = 49.1 µg/ml, genetic background: ΔsoxS
# [15] = 98.1 µg/ml, genetic background: wild type
# [16] = 98.1 µg/ml, genetic background: ΔmarA
# [17] = 98.1 µg/ml, genetic background: Δrob
# [18] = 98.1 µg/ml, genetic background: ΔsoxS
# [19] = 196.3 µg/ml, genetic background: wild type
# [20] = 196.3 µg/ml, genetic background: ΔmarA
# [21] = 196.3 µg/ml, genetic background: Δrob
# [22] = 196.3 µg/ml, genetic background: ΔsoxS
compound,measurement,setting,value
C[C@H](CCC(=O)O)[C@H]1CC[C@H]2[C@@H]3CC[C@@H]4C[C@H](O)CC[C@]4(C)[C@H]3C[C@H](O)[C@]12C [Deoxycholic acid],promoter activity interaction Z-score,[1]; genetic background: Δrob,-0.197 ± 0.065
same,promoter activity interaction Z-score,[1]; genetic background: ΔsoxS,-0.366 ± 0.062
same,promoter activity interaction Z-score,[2]; [7],-0.343 ± 0.23
same,promoter activity interaction Z-score,[2]; [8],0.0199 ± 0.11
same,promoter activity interaction Z-score,[2]; [9],0.0283 ± 0.0044
same,promoter activity interaction Z-score,[2]; [10],-0.264 ± 0.083
same,promoter activity interaction Z-score,[2]; [11],-0.355 ± 0.065
same,promoter activity interaction Z-score,[2]; [12],0.175 ± 0.087
same,promoter activity interaction Z-score,[2]; [13],-0.0435 ± 0.061
same,promoter activity interaction Z-score,[2]; [14],-0.146 ± 0.02
same,promoter activity interaction Z-score,[2]; [15],0.114 ± 0.12
same,promoter activity interaction Z-score,[2]; [16],0.0675 ± 0.083
same,promoter activity interaction Z-score,[2]; [17],-0.0555 ± 0.049
same,promoter activity interaction Z-score,[2]; [18],0.221 ± 0.023
same,promoter activity interaction Z-score,[2]; [19],0.0636 ± 0.083
same,promoter activity interaction Z-score,[2]; [20],0.21 ± 0.12
same,promoter activity interaction Z-score,[2]; [21],-0.134 ± 0.011
same,promoter activity interaction Z-score,[2]; [22],-0.044 ± 0.02
same,promoter activity interaction Z-score,[3]; [7],-0.553 ± 0.23
same,promoter activity interaction Z-score,[3]; [8],-1.03 ± 0.14
same,promoter activity interaction Z-score,[3]; [9],-0.889 ± 0.033
same,promoter activity interaction Z-score,[3]; [10],-0.771 ± 0.0099
same,promoter activity interaction Z-score,[3]; [11],-0.241 ± 0.37
same,promoter activity interaction Z-score,[3]; [12],-0.568 ± 0.061
same,promoter activity interaction Z-score,[3]; [13],-0.421 ± 0.46
same,promoter activity interaction Z-score,[3]; [14],-0.619 ± 0.45
same,promoter activity interaction Z-score,[3]; [15],0.192 ± 0.079
same,promoter activity interaction Z-score,[3]; [16],-1.07 ± 0.24
same,promoter activity interaction Z-score,[3]; [17],-0.618 ± 0.14
same,promoter activity interaction Z-score,[3]; [18],-0.316 ± 0.15
same,promoter activity interaction Z-score,[3]; [19],-0.117 ± 0.52
same,promoter activity interaction Z-score,[3]; [20],-0.473 ± 0.02
same,promoter activity interaction Z-score,[3]; [21],-0.582 ± 0.058
same,promoter activity interaction Z-score,[3]; [22],-0.78 ± 0.4
same,promoter activity interaction Z-score,[4]; [7],0.346 ± 0.23
same,promoter activity interaction Z-score,[4]; [8],-0.527 ± 0.51
same,promoter activity interaction Z-score,[4]; [9],0.184 ± 0.84
same,promoter activity interaction Z-score,[4]; [10],-0.0515 ± 0.27
same,promoter activity interaction Z-score,[4]; [11],0.0327 ± 0.23
same,promoter activity interaction Z-score,[4]; [12],0.517 ± 0.54
same,promoter activity interaction Z-score,[4]; [13],0.31 ± 0.44
same,promoter activity interaction Z-score,[4]; [14],0.767 ± 0.39
same,promoter activity interaction Z-score,[4]; [15],0.553 ± 0.54
same,promoter activity interaction Z-score,[4]; [16],0.501 ± 0.48
same,promoter activity interaction Z-score,[4]; [17],0.729 ± 1.3
same,promoter activity interaction Z-score,[4]; [18],-0.0126 ± 0.038
same,promoter activity interaction Z-score,[4]; [19],0.502 ± 0.87
same,promoter activity interaction Z-score,[4]; [20],0.13 ± 0.13
same,promoter activity interaction Z-score,[4]; [21],-0.399 ± 0.066
same,promoter activity interaction Z-score,[4]; [22],0.439 ± 0.14
same,promoter activity interaction Z-score,[5]; [7],0.0465 ± 0.031
same,promoter activity interaction Z-score,[5]; [8],-0.0486 ± 0.044
same,promoter activity interaction Z-score,[5]; [9],0.0418 ± 0.059
same,promoter activity interaction Z-score,[5]; [10],-0.115 ± 0.036
same,promoter activity interaction Z-score,[5]; [11],0.0154 ± 0.03
same,promoter activity interaction Z-score,[5]; [12],-0.092 ± 0.13
same,promoter activity interaction Z-score,[5]; [13],-0.0215 ± 0.03
same,promoter activity interaction Z-score,[5]; [14],-0.228 ± 0.12
same,promoter activity interaction Z-score,[5]; [15],0.124 ± 0.18
same,promoter activity interaction Z-score,[5]; [16],-0.348 ± 0.085
same,promoter activity interaction Z-score,[5]; [17],-0.0505 ± 0.11
same,promoter activity interaction Z-score,[5]; [18],-0.203 ± 0.29
same,promoter activity interaction Z-score,[5]; [19],-0.0569 ± 0.038
same,promoter activity interaction Z-score,[5]; [20],-0.335 ± 0.053
same,promoter activity interaction Z-score,[5]; [21],-0.26 ± 0.051
same,promoter activity interaction Z-score,[5]; [22],-0.515 ± 0.0068
same,promoter activity interaction Z-score,[6]; [7],0.918 ± 0.69
same,promoter activity interaction Z-score,[6]; [8],0.218 ± 0.13
same,promoter activity interaction Z-score,[6]; [9],1.08 ± 1.6
same,promoter activity interaction Z-score,[6]; [10],0.883 ± 0.56
same,promoter activity interaction Z-score,[6]; [11],0.21 ± 0.56
same,promoter activity interaction Z-score,[6]; [12],0.972 ± 1.2
same,promoter activity interaction Z-score,[6]; [13],0.2888 ± 0.00083
same,promoter activity interaction Z-score,[6]; [14],-0.388 ± 0.38
same,promoter activity interaction Z-score,[6]; [15],0.816 ± 0.38
same,promoter activity interaction Z-score,[6]; [16],0.304 ± 0.81
same,promoter activity interaction Z-score,[6]; [17],0.00196 ± 0.37
same,promoter activity interaction Z-score,[6]; [18],1.18 ± 1.1
same,promoter activity interaction Z-score,[6]; [19],-0.28 ± 1.4
same,promoter activity interaction Z-score,[6]; [20],-0.467 ± 0.27
same,promoter activity interaction Z-score,[6]; [21],-0.148 ± 0.072
same,promoter activity interaction Z-score,[6]; [22],-0.718 ± 1.1
